From PubChem BioAssay AID1903 (Southern Research Specialized Biocontainment Screening …, 2009)
Among all 310,000 compounds or so, about 1,200 (0.39%) were called active. No rule for the calls is given here. The list is a sample of the results. Measured potencies and affinities stand elsewhere.

target: Large T antigen (Simian virus 40) (UniProt P03070); test: SV40 large T antigen inhibitors, biochemical (AID 1903); settings: SV40 large T antigen ATPase/helicase inhibition assay; at 20 µM; hits give high values
Sequence (P03070 whole entry, looked up): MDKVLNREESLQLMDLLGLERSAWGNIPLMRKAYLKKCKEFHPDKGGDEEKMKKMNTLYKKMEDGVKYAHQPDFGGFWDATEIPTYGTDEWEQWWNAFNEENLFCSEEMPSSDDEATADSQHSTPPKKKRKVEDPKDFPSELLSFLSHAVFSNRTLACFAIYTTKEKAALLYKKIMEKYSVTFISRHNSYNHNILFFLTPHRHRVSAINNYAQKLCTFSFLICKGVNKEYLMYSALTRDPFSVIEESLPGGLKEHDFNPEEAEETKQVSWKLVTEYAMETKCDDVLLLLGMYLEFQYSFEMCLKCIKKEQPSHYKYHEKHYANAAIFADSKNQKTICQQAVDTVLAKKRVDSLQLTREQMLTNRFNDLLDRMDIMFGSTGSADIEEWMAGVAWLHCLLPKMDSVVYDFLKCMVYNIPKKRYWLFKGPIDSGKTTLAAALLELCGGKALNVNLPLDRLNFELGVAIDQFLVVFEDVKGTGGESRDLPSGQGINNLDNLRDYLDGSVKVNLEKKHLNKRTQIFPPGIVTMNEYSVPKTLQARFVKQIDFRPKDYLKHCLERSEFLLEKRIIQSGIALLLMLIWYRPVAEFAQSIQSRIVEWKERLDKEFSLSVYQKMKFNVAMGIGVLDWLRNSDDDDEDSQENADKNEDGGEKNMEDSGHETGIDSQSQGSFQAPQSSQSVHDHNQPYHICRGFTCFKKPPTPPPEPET

inhibition, inactive:
CCOC(=O)C1CCCN(c2c(N3CCC(N4CCCCC4)CC3)c(=O)c2=O)C1 (stereo not drawn) 0.55%, CN1CCN(S(=O)(=O)c2cccc(C(=O)Nc3ccccc3N3CCOCC3)c2)CC1 8.67%, CCC(C)NC(=O)CN(c1ccc(Cl)c(Cl)c1)S(C)(=O)=O (stereo not drawn) 2.27%, COc1cccc(OC)c1C(=O)NNS(=O)(=O)c1ccc2ccccc2c1 4.3%, O=[N+]([O-])c1ccc(Cl)cc1Sc1nc2ccccc2o1 3.7%, O=[N+]([O-])c1ccc(CSc2nc3ccccc3o2)cc1 1.36%, Cc1nc(CCNC(=O)CC2C(=O)NCCN2CC(C)(C)C)nc2c1CCC2 (stereo not drawn) 17.9%, CC(=O)N1CCN(S(=O)(=O)c2cccc(C(=O)Nc3ccc(C)cn3)c2)CC1 10.6%, O=c1cc(CN2CCOCC2)c2ccc(O)c(O)c2o1 31.2%, Cc1c(O)ccc2c(CN3CCN(Cc4ccccc4)CC3)cc(=O)oc12 20.2%, COc1ccc(OC)c(C(=O)c2coc3ccc(O)c(CN(C)C)c23)c1 7.95%, CCCc1cc(N2CCN(C(=O)c3ccco3)CC2)n2c(nc3ccccc32)c1C#N 14.7%, Cc1ccc(S(=O)(=O)Nc2ccc(N3CCN(C)CC3)nc2)cc1 15.7%, COc1ccc2c(OC)c3ccoc3nc2c1OC 6.26%, COc1cc2nc3occc3c(OC)c2cc1OC 19.9%, CCn1nc(C)c(CN2CCCCC2C(=O)Nc2ccc(Oc3cccnc3)cc2)c1C (stereo not drawn) 13.5%, CC(Oc1ccc2ccc(=O)oc2c1)C(=O)N1CCOCC1 (stereo not drawn) 29.2%, O=Nc1c(O)[nH]c2ccc(F)cc12 3.33%, Cc1ccc2[nH]c(O)c(N=O)c2c1 1.83%, Cn1c(=O)c2sccc2n2c(CCCC(=O)N3CCCCC3)nnc12 7.77%, CN1C(=O)N(C)c2ccc(C=O)c3cccc1c23 1.16%, CN1c2cccc3cccc(c23)N(C)C1(C)C 23%, Cc1ccc(C(=O)Nc2ccc(N3CCOCC3)nc2)cc1 1.46%, O=C(CCN1CCN(c2ccccn2)CC1)Nc1ccc(F)cc1 2.77%, COc1ccc(NC(=O)CCN2CCN(S(=O)(=O)c3ccc(C(C)C)cc3)CC2)cc1 14.9%, COc1ccc(NC(=O)CCN2CCN(S(=O)(=O)c3ccc(OC)cc3)CC2)cc1 6.07%, COc1ccc(NC(=O)c2ccc(N3CCOCC3)nc2)cc1 6.11%, CC(=O)Nc1ccc(NC(=O)CN2CCN(c3ccccn3)CC2)cc1 0.46%
